Among the data in PubChem BioAssay (Tox21) are Potency values, retold here.

Where “and” joins values, the source holds several entries; their conditions need not be identical. Equal values may be shown once. Results filed as inconclusive are left out. A call without a number means that no potency is given here. Calls of active or inactive are those of the source. Calls follow the shape of the dose curve; as a rule, active = well fitted cell-killing curve with a large enough effect in the repeat runs; inconclusive = weak or mixed curves, or effect the other way; inactive = no such curve, though single readings can be large or run the other way.
Potency is read from the fitted curve at half-maximal effect.

The assay can be described thus: qHTS assay to identify small molecule antagonists of the progesterone receptor (PR) signaling pathway - cell viability counter screen (AID 1346798). Also: nearly all actives have a fitted effect of over 50% in size. The note with it: PR-UAS-bla HEK293T viability, CellTiter-Glo luminescence, 16 h; series mostly up to 92.4 µM. From the text: National Center for Advancing Translational Sciences [NCATS]
NIH Chemical Genomics Center [NCGC]
U.S. Environmental Protection Agency [EPA]
National Institutes of Environmental Health Sciences [NIEHS]
National Toxicology Program [NTP]
U.S. Food and Drug Administration [FDA]
Progesterone receptor (PR), a nuclear hormone receptor, plays an important role in development, metabolic homeostasis and reproduction. It is activated by the steroid hormone progesterone. Endocrine disrupting chemicals (EDCs) and their interactions with steroid hormone receptors like PR causes disruption of normal endocrine function. To identify the compounds that inhibit PR signaling, a PR-UAS-bla GripTite cell line i.e. PR-UAS-bla HEK293T (Invitrogen, Carlsbad, CA, USA) containing a beta-lactamase reporter gene under the control of an UAS response element was used to screen Tox21 10K compound library. The cytotoxicity of the Tox21 compound library against the PR-bla cell line was tested in parallel by measuring the cell viability using CellTiter-Glo assay in the same wells.
Tox21 Assay Protocol Summary:
PR-UAS-bla HEK293T cells were dispensed at 3,000 cells/4 uL of assay medium containing 2% charcoal stripped FBS per well into black wall/clear-bottom 1536-well plates using a Multidrop Combi (ThermoFisher Scientific, Waltham, MA) dispenser. After the assay plates were incubated at a 37C and 5% CO2 for 4 hr, 23 nL of compounds dissolved in DMSO, positive controls or DMSO only was transferred to the assay plate by a Pintool station (Kalypsys, San Diego, CA), followed by addition of 1 uL of R5020 in assay medium using a Flying Reagent Dispenser (FRD, Aurora Discovery, San Diego, CA). The plates were incubated at 37C and 5% CO2 for 16 hr. Then 1 uL of LiveBLAzer B/G FRET substrate was added using a Flying Reagent Dispenser, the plates were incubated at room temperature for 2 hours, and fluorescence intensity was measured by an Envision plate reader (PerkinElmer, Shelton, CT). For cell viability readout that measures cytotoxicity, 4 uL/well of CellTiter-Glo reagent was added into the assay plates using a FRD. After 30 min incubation at room temperature, the luminescence intensity in the plates was measured using a ViewLux (PerkinElmer) plate reader.
With `CNCCCC12CCC(c3ccccc31)c1ccccc12`, the Potency is 13.7 µM (active) and 26.6 µM (active).

`CCCCC/C=C/C=C/C=O`: the Potency entry was “inactive”.

With `OC[C@H]1O[C@@H]2O[C@H]3[C@H](O)[C@@H](O)[C@@H](O[C@H]4[C@H](O)[C@@H](O)[C@@H](O[C@H]5[C@H](O)[C@@H](O)[C@@H](O[C@H]6[C@H](O)[C@@H](O)[C@@H](O[C@H]7[C@H](O)[C@@H](O)[C@@H](O[C@H]8[C@H](O)[C@@H](O)[C@@H](O[C@H]1[C@H](O)[C@H]2O)O[C@@H]8CO)O[C@@H]7CO)O[C@@H]6CO)O[C@@H]5CO)O[C@@H]4CO)O[C@@H]3CO`, the Potency entry was “inactive”.

Regarding `Cc1cc2nc3c(=O)[nH]c(=O)nc-3n(C[C@H](O)[C@H](O)[C@H](O)CO)c2cc1C`, the Potency result is “inactive”.

For `C#C[C@]1(O)CC[C@H]2[C@@H]3CCc4cc(OC)ccc4[C@H]3CC[C@@]21C`, the Potency result is “inactive”.

With `Cc1ccc2c(n1)Oc1ccc(C(C)C(=O)OCC(=O)N(C)C)cc1C2` (stereo not given), the Potency entry was “inactive”.

Turning to `O=[N+]([O-])c1ccc2c(c1)Cc1ccccc1-2`, the Potency entry was “inactive”.

`CCOC(=O)C(C#N)=C(c1ccccc1)c1ccccc1`: the Potency entry was “inactive”.

Regarding `Cc1cccc(N(C)C(=S)Oc2ccc3ccccc3c2)c1`, the Potency entry is “inactive”.

As to `CC(CCC(=O)O)(c1ccc(O)cc1)c1ccc(O)cc1`, the Potency entry is “inactive”.

For `CCCCCCCCCC(=O)OC`, the Potency entry is “inactive”.

With `CCCCNS(=O)(=O)c1ccccc1`, the Potency result was “inactive”.

Consider `CCCCOCCOCCOCCO`, for which the Potency entry was “inactive”.

Take `O=C(c1ccccc1)c1ccc(O)cc1O`: the Potency was 49.5 µM (active).

As for `c1cc(-c2ccncc2)ccn1`, the Potency entry was “inactive”.

For the compound `c1ccc(Nc2ccccc2)cc1`, the Potency entry was “inactive”.

On to `O=C1OC2(c3cc(Br)c(O)c(Br)c3Oc3c2cc(Br)c(O)c3Br)c2c(Cl)c(Cl)c(Cl)c(Cl)c21`, for which the Potency entry is “inactive”.

Regarding `CN1C(C(=O)Nc2ccccn2)=C(O)c2ccccc2S1(=O)=O`, the Potency result was “inactive”.

Regarding `COC(=O)c1ccccc1`, the Potency result is “inactive”.

As to `Cc1cccc(C(=O)O)c1`, the Potency entry was “inactive”.

Turning to `C#C[C@]1(O)CC[C@H]2[C@@H]3CCC4=Cc5oncc5C[C@]4(C)[C@H]3CC[C@@]21C`, the Potency was 38.6 µM (active).

Consider `CCOCCOCCO`, for which the Potency result is “inactive”.

`CC(C(=O)O)c1cccc(C(=O)c2ccccc2)c1` (stereo not given): the Potency entry is “inactive”.

Regarding `CCCc1c(OCCCCc2nn[nH]n2)ccc(C(C)=O)c1O`, the Potency result is “inactive”.

As for `CC(C)OC(=O)C(C)(C)Oc1ccc(C(=O)c2ccc(Cl)cc2)cc1`, the Potency entry is “inactive”.

Take `CCC(C)c1ccccc1O` (stereo not given): the Potency result was “inactive”.

As to `CC(=O)O[C@]1(C(C)=O)CC[C@H]2[C@@H]3C=C(Cl)C4=CC(=O)[C@@H]5C[C@@H]5[C@]4(C)[C@H]3CC[C@@]21C`, the Potency entry is “inactive”.

In the case of `NC=O`, the Potency result was “inactive”.

Consider `Nc1ccc(Cl)cc1Cl`, for which the Potency result was “inactive”.

Consider `O=C1c2cccc(O)c2C(=O)c2c(O)cccc21`, for which the Potency entry was “inactive”.

For the compound `Cn1cnc([N+](=O)[O-])c1Sc1ncnc2nc[nH]c12`, the Potency result is “inactive”.

As to `O=C=Nc1ccc(Cc2ccc(N=C=O)cc2)cc1`, the Potency result was “inactive”.

Take `O=C(c1ccc(OCCN2CCCCC2)cc1)c1c(-c2ccc(O)cc2)sc2cc(O)ccc12`: the Potency is 61.2 µM (active) and 61.1 µM (active) and 26.6 µM (active).

On to `O=C(c1ccccc1)c1ccccc1O`, for which the Potency entry is “inactive”.

On to `Nc1ncnc2nc[nH]c12`, for which the Potency result was “inactive”.

Regarding `C=C(C)C1CC=C(C)CC1` (stereo not given), the Potency entry was “inactive”.

With `CCCCCCCCCCCO`, the Potency entry is “inactive”.

For the compound `COC(=O)C1=C(C)NC(C)=C(C(=O)OCCN(C)Cc2ccccc2)C1c1cccc([N+](=O)[O-])c1` (stereo not given), the Potency was 30.5 µM (active).

Take `Oc1ccc(O)cc1`: the Potency result is “inactive”.

As for `COC(=O)CCC(=O)OC`, the Potency entry was “inactive”.
